# Laboratory results from PMC6451091, “NextPBM: a platform to study cell-specific transcription factor binding and cooperativity”.
# The full ranking holds about 3,700 sequences; the median of “z-score” is about 4, and the highest 2% start at about 8.4. Shown is part of a subset that was picked to be rich in the highest values.
# What was measured:
# PU.1 (IVT) [1] = target: PU.1 (IVT) (UniProt P17947 1-270); assay: protein-binding microarray (PBM); 20 mM HEPES pH 7.9, 100 mM NaCl, 1 mM DTT, 0.2 mg/mL BSA, 0.02% Triton X-100, 2% milk, 0.4 mg/mL salmon testes DNA; 1 h; temperature not stated; high values mean tight binding; conditions: dsDNA, one strand shown
# Procedure, shortened: (§1)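 Custom double-stranded DNA microarrays bearing 20-bp genomic sites and single-nucleotide variants (10 probes per site, 5 per orientation) were incubated for 1 h with full-length untagged PU.1 made by coupled human in vitro transcription/translation, in HEPES pH 7.9 with 100 mM NaCl, 2% milk and salmon testes DNA. Anti-PU.1 and a fluorescent secondary antibody detected the bound protein. Each binding value is a z-score from scanned fluorescence after linear-regression normalisation.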
# PU.1 (IVT) [2] = target: PU.1 (IVT) (UniProt P17947 1-270); assay: as above; conditions: dsDNA, one strand shown; remark: listed apart in the source
# Procedure, shortened: as §1
Sequence,binding signal (PU.1 (IVT) [1]) [z-score],binding signal (PU.1 (IVT) [2]) [z-score]
GCCTAGCACCGAAAGGGGAAGTGCTAAAAGTGCTAGGTCTTGATTCGCTTGACGCTGCTG,6.97,
GCCTAGCACGAAAAGGGGAAGTGCTGGGGGTGCTAGGTCTTGATTCGCTTGACGCTGCTG,7.77,
GCCTAGCACCAAAAGCGGAAGTGGTGCCTGTGCTAGGTCTTGATTCGCTTGACGCTGCTG,8.56,
GCCTAGCACGAAAGGAGGAAGTGGAGGGTGTGCTAGGTCTTGATTCGCTTGACGCTGCTG,,5.92
GCCTAGCACCAAAAAGGGAAGTGGAAGCTGTGCTAGGTCTTGATTCGCTTGACGCTGCTG,,6.2
GCCTAGCACCAAAAAAGGAAGTGGCTGTGGTGCTAGGTCTTGATTCGCTTGACGCTGCTG,5.51,
GCCTAGCACGAAAAGCGGAAGTGGTGTGGGTGCTAGGTCTTGATTCGCTTGACGCTGCTG,8.61,
GCCTAGCACAAAAAAAGGAAAGGAAAGTAGTGCTAGGTCTTGATTCGCTTGACGCTGCTG,1.27,
GCCTAGCACAAAATGAGGAAGTGCATTGAGTGCTAGGTCTTGATTCGCTTGACGCTGCTG,8.07,
GCCTAGCACAAAATGAGGAAGTGCTTCTAGTGCTAGGTCTTGATTCGCTTGACGCTGCTG,8.37,
GCCTAGCACAAAATGAGGAAGTGAACAAAGTGCTAGGTCTTGATTCGCTTGACGCTGCTG,8.02,
GCCTAGCACAAAATGAGGAAGTGACTTTGGTGCTAGGTCTTGATTCGCTTGACGCTGCTG,8.87,
GCCTAGCACAAAAGGAGGAAGTTGGTTGGGTGCTAGGTCTTGATTCGCTTGACGCTGCTG,7.62,
GCCTAGCACAAAATGAGGAAGTGTGATTAGTGCTAGGTCTTGATTCGCTTGACGCTGCTG,7.8,
GCCTAGCACAAAATGAGGAAGTAATTCCTGTGCTAGGTCTTGATTCGCTTGACGCTGCTG,8.66,
GCCTAGCACAAAATGAGGAACTGCTGTCTGTGCTAGGTCTTGATTCGCTTGACGCTGCTG,6.9,
GCCTAGCACAAAATGAGGAAGTTGGATGGGTGCTAGGTCTTGATTCGCTTGACGCTGCTG,8.35,
GCCTAGCACAAAATGAGGAAGTGAGCTAAGTGCTAGGTCTTGATTCGCTTGACGCTGCTG,7.94,
GCCTAGCACAAAATGAGGAAGTACCCTCTGTGCTAGGTCTTGATTCGCTTGACGCTGCTG,8.28,
GCCTAGCACAAATAGAGGAAGTGGAATGGGTGCTAGGTCTTGATTCGCTTGACGCTGCTG,7.2,
GCCTAGCACACAATGAGGAAGTGCTGGCCGTGCTAGGTCTTGATTCGCTTGACGCTGCTG,,6.19

Sequence,binding signal (PU.1 (IVT) [1]) [z-score],binding signal (PU.1 (IVT) [2]) [z-score]
GCCTAGCACTAAAGGAGGAATTGAAACCAGTGCTAGGTCTTGATTCGCTTGACGCTGCTG,1.22,
GCCTAGCACGCCAGGAGGAAGTGGAAATGGTGCTAGGTCTTGATTCGCTTGACGCTGCTG,4.22,
GCCTAGCACGACAAGAGGAAGTGCAAGATGTGCTAGGTCTTGATTCGCTTGACGCTGCTG,4.87,
GCCTAGCACATATGGAGGAAGTGGAACCCGTGCTAGGTCTTGATTCGCTTGACGCTGCTG,3.92,
GCCTAGCACCTGCCAGGGAAGTGTAAGCAGTGCTAGGTCTTGATTCGCTTGACGCTGCTG,,0.66
GCCTAGCACAAAAAGAAGAAGTGGGGCTTGTGCTAGGTCTTGATTCGCTTGACGCTGCTG,,4.26
GCCTAGCACTGAAAGGGGAAGTCTTTTTAGTGCTAGGTCTTGATTCGCTTGACGCTGCTG,6.55,
GCCTAGCACAAAATGAGGAAGTGGAAGGGGTGCTAGGTCTTGATTCGCTTGACGCTGCTG,8.15,
GCCTAGCACAAAATGAGGAAGTGCTGGCAGTGCTAGGTCTTGATTCGCTTGACGCTGCTG,8.14,
GCCTAGCACAAAATGAGGAAGTGGCTTTGGTGCTAGGTCTTGATTCGCTTGACGCTGCTG,8.37,
GCCTAGCACTAAATGAGGAAGTGTGCTGTGTGCTAGGTCTTGATTCGCTTGACGCTGCTG,7.74,
GCCTAGCACAAGATGAGGAAGTGAGTGTAGTGCTAGGTCTTGATTCGCTTGACGCTGCTG,,6.13
GCCTAGCACAAAAAGAGGAAGTCTGGTGTGTGCTAGGTCTTGATTCGCTTGACGCTGCTG,8.02,
GCCTAGCACAAAAAGAGGAAGTCAGTTTGGTGCTAGGTCTTGATTCGCTTGACGCTGCTG,8.4,
GCCTAGCACAAAAAGAGGAAGTGATGACCGTGCTAGGTCTTGATTCGCTTGACGCTGCTG,8.84,
GCCTAGCACAAAAAAAGGAAGTGGACCGTGTGCTAGGTCTTGATTCGCTTGACGCTGCTG,,6.55
GCCTAGCACAAAAAAAGGAAGTGATAGCCGTGCTAGGTCTTGATTCGCTTGACGCTGCTG,,6.5
GCCTAGCACAAAGAGAGGAAGTACAGTTTGTGCTAGGTCTTGATTCGCTTGACGCTGCTG,5.35,
GCCTAGCACGAAAAGAGGAAGTGTGAGATGTGCTAGGTCTTGATTCGCTTGACGCTGCTG,8.2,
GCCTAGCACAAAAAGAGGAAGTGATGAGTGTGCTAGGTCTTGATTCGCTTGACGCTGCTG,8.92,
GCCTAGCACGAAAAGAGGAAGTGAGATGTGTGCTAGGTCTTGATTCGCTTGACGCTGCTG,8.73,

Sequence,binding signal (PU.1 (IVT) [1]) [z-score],binding signal (PU.1 (IVT) [2]) [z-score]
GCCTAGCACGAAAAGAGGAAGTGTGAGACGTGCTAGGTCTTGATTCGCTTGACGCTGCTG,7.97,
GCCTAGCACAAGAAGAGGAAGTGAGTGCTGTGCTAGGTCTTGATTCGCTTGACGCTGCTG,7.09,
GCCTAGCACTTAATGAGGAAGTGCTGTCAGTGCTAGGTCTTGATTCGCTTGACGCTGCTG,6.5,
GCCTAGCACTAGATGAGGAAGTACTGTGCGTGCTAGGTCTTGATTCGCTTGACGCTGCTG,,6.57
GCCTAGCACTTTAACAGGAAGTGAAACCAGTGCTAGGTCTTGATTCGCTTGACGCTGCTG,,4.61
GCCTAGCACCAAAAAGGGAAGTGGGTTGAGTGCTAGGTCTTGATTCGCTTGACGCTGCTG,7.02,
GCCTAGCACTGAAACAGGAAGTGAGACCAGTGCTAGGTCTTGATTCGCTTGACGCTGCTG,6.68,
GCCTAGCACGGAATAGGGAAGTGAAACTGGTGCTAGGTCTTGATTCGCTTGACGCTGCTG,,6.68
GCCTAGCACGAAAAGGGGAACTGAAACTAGTGCTAGGTCTTGATTCGCTTGACGCTGCTG,6.15,
GCCTAGCACAAAAAGAGGAAGTGAGCTTAGTGCTAGGTCTTGATTCGCTTGACGCTGCTG,8.51,
GCCTAGCACAAAAAGAGGAAGTGCACAAGGTGCTAGGTCTTGATTCGCTTGACGCTGCTG,8.64,
GCCTAGCACAAAAAGAGGAAGGGGAAGAAGTGCTAGGTCTTGATTCGCTTGACGCTGCTG,,6.26
GCCTAGCACAAAAAAAGGAAGTGAGAGCTGTGCTAGGTCTTGATTCGCTTGACGCTGCTG,,6.29
GCCTAGCACAAAAGGAGGAAGTGATCCCTGTGCTAGGTCTTGATTCGCTTGACGCTGCTG,6.77,
GCCTAGCACAAAAGGAGGAAGTGAAAGTAGTGCTAGGTCTTGATTCGCTTGACGCTGCTG,6.69,
GCCTAGCACAAAAAGAGGAAGAGGAGGAGGTGCTAGGTCTTGATTCGCTTGACGCTGCTG,,5.1
GCCTAGCACAAAAGGAGGAAGTGGGGGGAGTGCTAGGTCTTGATTCGCTTGACGCTGCTG,,6.01
GCCTAGCACAAAAAGAGGAAGTGCCCTGTGTGCTAGGTCTTGATTCGCTTGACGCTGCTG,8.56,
GCCTAGCACAAAAAAGAGAAGTGGGGGAAGTGCTAGGTCTTGATTCGCTTGACGCTGCTG,5.77,
GCCTAGCACAAAAAGAGGAAGTGGGGGAGGTGCTAGGTCTTGATTCGCTTGACGCTGCTG,8.59,
GCCTAGCACAAAGAAAGGAAGTGGCCTGTGTGCTAGGTCTTGATTCGCTTGACGCTGCTG,2.71,
